What all share (assay): NCI-60 one-dose screen, 48 h (100 = growth as untreated, 0 = no growth, -100 = all killed)
In one test the test system is SR leukemia. Conditions: 10 µM unless noted.
For a further test, the system named is RPMI-8226 leukemia. Conditions: 10 µM unless noted.
The subject of another test is OVCAR-8 ovarian. Conditions: 10 µM unless noted.
The test system of the next test is OVCAR-5 ovarian. Conditions: 10 µM unless noted.
The subject of another test is OVCAR-4 ovarian. Conditions: 10 µM.
In the next test the test system is SK-OV-3 ovarian. Conditions: 10 µM unless noted.
A further test relates to IGROV1 ovarian. Conditions: 10 µM unless noted.
For a further test, the system named is OVCAR-3 ovarian. Conditions: 10 µM unless noted.
The next test relates to HS 578T breast. Conditions: 10 µM unless noted.
A further test has as its system NCI/ADR-RES ovarian. Conditions: 10 µM unless noted.
A further test relates to T-47D breast. Conditions: 10 µM unless noted.
A further test deals with BT-549 breast. Conditions: 10 µM unless noted.
A further test has as its system MDA-MB-435 melanoma. Conditions: 10 µM unless noted.
A further test relates to SW-620 colon. Conditions: 10 µM unless noted.
Another test relates to HCT-116 colon. Conditions: 10 µM unless noted.
The next test deals with HCC-2998 colon. Conditions: 10 µM unless noted.
The next test relates to KM12 colon. Conditions: 10 µM unless noted.
A further test relates to MCF7 breast. Conditions: 10 µM unless noted.

About 83,000 compounds went through this panel and 20% of them were active in at least one assay; those are over-represented in the sample as a whole.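 Negative percent growth values reflect cell death: -40 means 40% of the cells present at the start died, and -100 means all died.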 Values without a mark were called inactive. Activity calls are given as the source filed them. The calls were made as follows: active = growth percent below 10; inactive = the rest.

Turning to `CCn1cc(-c2ccnc(NCCNS(=O)(=O)c3ccc(Br)cc3)c2)c(-c2cccc(OC)c2)n1`, the growth in the test with SR leukemia is 42.2%; with RPMI-8226 leukemia it was 25%; in the test on OVCAR-8 ovarian, 63.5%; in the test on OVCAR-5 ovarian, 97.6%; in the test with OVCAR-4 ovarian, 55.3%; in the test with SK-OV-3 ovarian, 76.6%. The growth is 60.8% with IGROV1 ovarian; 78.3% with OVCAR-3 ovarian; 78.5% in the test with HS 578T breast; 73.9% in the test on NCI/ADR-RES ovarian; 16.3% with T-47D breast; 99.7% with BT-549 breast. The growth in the test with MDA-MB-435 melanoma is 83.7%; in the test on SW-620 colon, 81.7%; in the test on HCT-116 colon, 51.6%; with HCC-2998 colon it was 111%; with KM12 colon it was 82.8%.

As to `CCCn1ccnc1C(O)c1ccc(OCc2ccccc2)c(OC)c1` (configuration not stated), the growth in the test with SR leukemia is 96.1%; in the test on RPMI-8226 leukemia, 93.9%; in the test with OVCAR-8 ovarian, 96.7%; with OVCAR-5 ovarian, 93.3%; with OVCAR-4 ovarian, 96.5%; with SK-OV-3 ovarian it was 87.7%. The growth is 96.9% in the test with IGROV1 ovarian; 95.7% with OVCAR-3 ovarian; 109% with HS 578T breast; 91.3% with NCI/ADR-RES ovarian; 83.3% in the test with T-47D breast; 94.3% in the test on MDA-MB-435 melanoma. In addition, the growth in the test on SW-620 colon is 98%; with MCF7 breast, 85.4%; in the test on HCT-116 colon, 92.6%; with HCC-2998 colon, 95.8%; with KM12 colon it was 101%.

For `CC(C)C1=NOC(=O)C1=Cc1cn(-c2ccco2)nc1-c1ccccc1`, the growth is -2.02% (active) in the test with SR leukemia; 6.57% (active) in the test on RPMI-8226 leukemia; 80.5% in the test with OVCAR-8 ovarian; 114% in the test on OVCAR-5 ovarian; 94.6% with OVCAR-4 ovarian; 102% with SK-OV-3 ovarian. The growth is 90.2% in the test with IGROV1 ovarian; 90.6% in the test with OVCAR-3 ovarian; 96.1% in the test on HS 578T breast; 98% with NCI/ADR-RES ovarian; 49% in the test with T-47D breast; 116% with BT-549 breast. The growth in the test on MDA-MB-435 melanoma was 91.9%; in the test on SW-620 colon, 84%; in the test on HCT-116 colon, 58.2%; in the test on HCC-2998 colon it was 101%; in the test with KM12 colon, 85.2%.

`CCN=Cc1c(O)c(O)c(C(C)C)c2cc(C)c(-c3c(C)cc4c(C(C)C)c(O)c(O)c(C=NCC)c4c3O)c(O)c12`: the growth is 27% in the test with SR leukemia; 34.8% in the test with RPMI-8226 leukemia; 39.2% in the test with OVCAR-8 ovarian; 63.4% with OVCAR-5 ovarian; 31.7% in the test on OVCAR-4 ovarian; 63.4% in the test on SK-OV-3 ovarian. The growth was 46.8% in the test with IGROV1 ovarian; 32.5% in the test with OVCAR-3 ovarian; 57.8% with HS 578T breast; 47.9% with NCI/ADR-RES ovarian; 35% in the test on T-47D breast; 68.1% with MDA-MB-435 melanoma. Further, the growth in the test with SW-620 colon is 29.2%; in the test on MCF7 breast, 27.3%; in the test with HCT-116 colon it was 22.5%; in the test with HCC-2998 colon it was 38.9%.

Consider `COC(=O)[C@@H](NC(=O)NC(=O)NC(=O)CI)C(C)C`, for which the growth in the test with SR leukemia is -46.6% (active); with RPMI-8226 leukemia it was 74.5%; in the test on OVCAR-8 ovarian it was 90.9%; in the test with OVCAR-5 ovarian, 90.9%; with OVCAR-4 ovarian, 72.7%; in the test on SK-OV-3 ovarian it was 80.9%. Moreover, the growth in the test with IGROV1 ovarian was 101%; in the test on OVCAR-3 ovarian it was 7.92% (active); with HS 578T breast, 86.8%; with NCI/ADR-RES ovarian, 101%; with T-47D breast, 44.8%; in the test on MDA-MB-435 melanoma, 90.5%. For the same compound, the growth with SW-620 colon was 9.83% (active); with MCF7 breast, 59.9%; in the test with HCT-116 colon, 75%; in the test with HCC-2998 colon it was 113%; with KM12 colon, 100%.

For `C[C@]12CCc3c(ccc4cc(O)ccc34)[C@@H]1CC[C@H]2O`, the growth is 74.3% in the test on SR leukemia; 94.6% with RPMI-8226 leukemia; 103% in the test on OVCAR-8 ovarian; 107% in the test with OVCAR-5 ovarian; 96.1% with OVCAR-4 ovarian; 121% in the test with SK-OV-3 ovarian. Further, the growth in the test with IGROV1 ovarian was 110%; in the test on OVCAR-3 ovarian, 94.9%; in the test with HS 578T breast, 29.8%; in the test on NCI/ADR-RES ovarian, 101%; in the test with T-47D breast it was 91.8%; in the test with MDA-MB-435 melanoma, 80.1%. Besides, the growth in the test on SW-620 colon is 99.1%; with MCF7 breast, 116%; in the test with HCT-116 colon, 102%; in the test on HCC-2998 colon, 107%; with KM12 colon it was 98.1%.

As to `COc1ccc(C(=O)CCC(=O)O)cc1`, the growth in the test with SR leukemia was 99.7%; in the test with RPMI-8226 leukemia, 87.3%; in the test with OVCAR-8 ovarian it was 71.4%; in the test with OVCAR-5 ovarian, 88.3%; in the test with OVCAR-4 ovarian, 64.8%; with SK-OV-3 ovarian, 115%. For the same compound, the growth in the test on IGROV1 ovarian was 96.8%; in the test on OVCAR-3 ovarian it was 79%; in the test on HS 578T breast, 105%; in the test on NCI/ADR-RES ovarian, 83.6%; in the test on T-47D breast it was 33.9%; in the test on MDA-MB-435 melanoma it was 107%. Also, the growth with SW-620 colon is 84.5%; in the test with MCF7 breast, 21.2%; in the test on HCT-116 colon it was 7.77% (active); with HCC-2998 colon, 102%; in the test on KM12 colon, 103%.

Take `Cc1ccc(-c2cc(O)c(-c3ccc(C)cc3C)cc2O)c(C)c1`: the growth was 7.1% (active) in the test with SR leukemia; 37.2% in the test with RPMI-8226 leukemia; 47.7% in the test on OVCAR-8 ovarian; 96.9% with OVCAR-5 ovarian; 41.2% with OVCAR-4 ovarian; 82.7% in the test on SK-OV-3 ovarian. The growth in the test on IGROV1 ovarian was 86.9%; with OVCAR-3 ovarian it was 67.8%; with HS 578T breast it was 87.9%; with NCI/ADR-RES ovarian it was 52.2%; in the test with T-47D breast, 67.1%; with MDA-MB-435 melanoma, 66.5%. Moreover, the growth with SW-620 colon was 56.5%; in the test on MCF7 breast, 49.2%; with HCT-116 colon it was 23.9%; in the test with HCC-2998 colon it was 77.7%; in the test with KM12 colon, 55.3%.

Consider `CCOC(=O)/C(C#N)=C(\C)CCc1ccccc1`, for which the growth is 153% with SR leukemia; 61.1% with RPMI-8226 leukemia; 103% with OVCAR-8 ovarian; 108% in the test with OVCAR-5 ovarian; 58.9% with OVCAR-4 ovarian; 125% in the test on SK-OV-3 ovarian. For the same compound, the growth in the test on IGROV1 ovarian is 81.2%; in the test on OVCAR-3 ovarian, 118%; in the test on HS 578T breast, 98.7%; in the test on NCI/ADR-RES ovarian it was 98.8%; in the test on T-47D breast it was 98.9%; with MDA-MB-435 melanoma it was 110%. Moreover, the growth in the test with SW-620 colon was 103%; in the test on MCF7 breast, 91.9%; with HCT-116 colon it was 87.7%; in the test with HCC-2998 colon, -6.07% (active); in the test on KM12 colon, 113%.

Values taken from PubChem BioAssay (NCI).
